# Measurements reported in article PMC11062922 (Nature Chemical Biology, 2023).
# Read-outs that look alike come from different tables or passages of the source.
# Tests used:
# Design in all cases: species or system human, MV4-11 + K-562 + COLO205 + SK-N-BE2 + OVCAR-8
# ADCK1 = conditions: read-out: apparent Kd, n = 1
# PIK3CD = conditions: read-out: apparent Kd, n = 1
# RIOK2 = conditions: read-out: apparent Kd, n = 1
# ROCK2 = conditions: read-out: apparent Kd, n = 1
# CSNK1A1 = conditions: read-out: apparent Kd, n = 1
# YES1 = conditions: read-out: apparent Kd; compound concentrations:100 nM and 1000 nM (sheet 'Samples'); n = 1
# CSNK1E = conditions: read-out: apparent Kd, n = 1
# MAPK8 = conditions: read-out: apparent Kd, compound concentrations: 100 nM and 1000 nM (sheet 'Samples'), n = 1
# PRKX = conditions: read-out: apparent Kd, n = 1
# RPS6KA4 = conditions: read-out: apparent Kd; compound concentrations:100 nM and 1000 nM (sheet 'Samples'); n = 1
# STK3 = conditions: read-out: apparent Kd; compound concentrations: 100 nM and 1000 nM (sheet 'Samples'), CATDS: 0.106754068539186; n = 1
# ATM = conditions: read-out: apparent Kd, n = 1
# PTK6 = conditions: read-out: apparent Kd; compound concentrations: 100 nM and 1000 nM (sheet 'Samples'), CATDS: 1.9530380694073899E-2; n = 1
# TNIK = conditions: read-out: apparent Kd, n = 1
# CDK17 = conditions: read-out: apparent Kd, n = 1
# [1] = compound concentrations:100 nM and 1000 nM (sheet 'Samples')
smiles,measurement,setting,value
CN(C)CCNC(=O)Nc1ccc(N(C)c2ccnc(Nc3ccc(CS(C)(=O)=O)cc3)n2)cc1.Cl [GW830900A],potency estimated from few doses,ADCK1; [1],88.9 nM
CS(=O)(=O)Nc1ccc(-c2ccnc3[nH]ccc23)cc1 [GSK993273A],potency estimated from few doses,PIK3CD; [1],183 nM
same,potency estimated from few doses,RIOK2; [1],1670 nM
CCCc1cc(N2CCCN(C)CC2)nc2sc3c(N)ncnc3c12 [BI00604564],potency estimated from few doses,"ADCK1; compound concentrations: 100 nM and 1000 nM (sheet 'Samples'), CATDS: 0.15175006426197701",1550 nM
same,potency estimated from few doses,"RIOK2; compound concentrations: 100 nM and 1000 nM (sheet 'Samples'), CATDS: 0.19130476647028",959 nM
Cl.Cl.NC(CNC(=O)c1cc(Br)c(-c2ccnc3[nH]ccc23)s1)c1ccccc1.NC(CNC(=O)c1cc(Br)c(-c2ccnc3[nH]ccc23)s1)c1ccccc1 (stereo not shown) [GSK1322949A],potency estimated from few doses,"ROCK2; compound concentrations: 100 nM and 1000 nM (sheet 'Samples'), CATDS: 0.12553300825941399",122 nM
CS(=O)(=O)Nc1cccc(-c2ccc3c(NC(=O)C4CC4)n[nH]c3c2)c1 [SB-742864],potency estimated from few doses,"PIK3CD; compound concentrations: 100 nM and 1000 nM (sheet 'Samples'), CATDS: 0.40980617743007602",162 nM
CNc1cc(-c2ccc3c(N)n[nH]c3c2)nc(N)n1 [GSK2224810A],potency estimated from few doses,CSNK1A1; [1],2450 nM
same,potency estimated from few doses,PIK3CD; [1],83.4 nM
same,potency estimated from few doses,YES1,1160 nM
c1ccc(-c2n[nH]cc2Nc2ccnc3ccccc23)nc1 [GW694077X],potency estimated from few doses,"CSNK1A1; compound concentrations: 100 nM and 1000 nM (sheet 'Samples'), CATDS: 2.3053021042780501E-2",2030 nM
same,potency estimated from few doses,"CSNK1E; compound concentrations: 100 nM and 1000 nM (sheet 'Samples'), CATDS: 2.3726321551731398E-2",1790 nM
same,potency estimated from few doses,MAPK8; CATDS: 2.3443095841232799E-2,1880 nM
same,potency estimated from few doses,"PIK3CD; compound concentrations: 100 nM and 1000 nM (sheet 'Samples'), CATDS: 5.6537253255213298E-2",148 nM
same,potency estimated from few doses,"RIOK2; compound concentrations: 100 nM and 1000 nM (sheet 'Samples'), CATDS: 3.1389541451057497E-2",683 nM
CN(c1ccc(NC(=O)NCCN2CCOCC2)cc1)c1ccnc(Nc2ccc(CS(C)(=O)=O)cc2)n1.Cl [GW830365A],potency estimated from few doses,"ADCK1; compound concentrations: 100 nM and 1000 nM (sheet 'Samples'), CATDS: 4.75269778892356E-2",1550 nM
CCn1c(-c2nonc2N)nc2cncc(C(=O)N3CC[C@H](N)C3)c21.Cl [SB-772077-B],potency estimated from few doses,PRKX; [1],177 nM
same,potency estimated from few doses,ROCK2; [1],11.6 nM
same,potency estimated from few doses,RPS6KA4,82.6 nM
COc1cccc(C2=C(c3c(C)n(C)c4ccccc34)C(=O)NC2=O)c1 [RO3300167-000],potency estimated from few doses,STK3,824 nM
Cl.Cl.NC[C@H](CC1CCCCC1)NC(=O)c1ccc(-c2ccnc3[nH]ccc23)s1.NC[C@H](CC1CCCCC1)NC(=O)c1ccc(-c2ccnc3[nH]ccc23)s1 [GSK1581428A],potency estimated from few doses,PRKX; [1],14.8 nM
same,potency estimated from few doses,ROCK2; [1],22.8 nM
CCC(CC)(CC)n1cnc2c(N)ncnc21 [SKF-97620],potency estimated from few doses,"ATM; compound concentrations: 100 nM and 1000 nM (sheet 'Samples'), CATDS: 0.160358426493935",43.6 nM
same,potency estimated from few doses,"CSNK1A1; compound concentrations: 100 nM and 1000 nM (sheet 'Samples'), CATDS: 2.3982037208091899E-2",2040 nM
same,potency estimated from few doses,"PIK3CD; compound concentrations: 100 nM and 1000 nM (sheet 'Samples'), CATDS: 0.27263149415517701",20.5 nM
same,potency estimated from few doses,"ROCK2; compound concentrations: 100 nM and 1000 nM (sheet 'Samples'), CATDS: 2.44983042375609E-2",1890 nM
Cl.Cn1c(=O)c(Cc2ccccc2F)cc2cnc(NC3CCOCC3)nc21 [RO3305377-001],potency estimated from few doses,PTK6,1190 nM
NS(=O)(=O)c1cccc(-c2ccc3c(NC(=O)C4CC4)n[nH]c3c2)c1 [SB-741905],potency estimated from few doses,"ATM; compound concentrations: 100 nM and 1000 nM (sheet 'Samples'), CATDS: 0.31609765928995098",205 nM
O=C1N=C(N[C@H](CO)c2ccccc2)S/C1=C\c1ccc2ncccc2c1 [RO4554339-000],potency estimated from few doses,"PRKX; compound concentrations: 100 nM and 1000 nM (sheet 'Samples'), CATDS: 0.109723190232525",705 nM
Cc1cc(NC(=O)c2cccc(NC(=O)/C=C/CN(C)C)c2)ccc1Nc1nccc(-c2cccnc2)n1 [JNK-IN-7],potency estimated from few doses,ATM; [1],273 nM
same,potency estimated from few doses,CSNK1E; [1],2010 nM
same,potency estimated from few doses,MAPK8; CATDS: 0.361738634517147,10.7 nM
same,potency estimated from few doses,RIOK2; [1],720 nM
Nc1nccc(-c2ccc3c(N)n[nH]c3c2)n1 [GSK1034945A],potency estimated from few doses,PRKX; [1],1040 nM
CCn1c(-c2nonc2N)nc2cncc(Br)c21 [SB-738004],potency estimated from few doses,ROCK2; [1],84.1 nM
NS(=O)(=O)c1ccc(N/N=C2\C(=O)Nc3ccc(-c4cnco4)cc32)cc1 [GW276655_KCGS],potency estimated from few doses,TNIK; [1],1940 nM
CC(C)(CO)CNC(=O)c1ccc2c(c1)/C(=N/Nc1ccc(S(N)(=O)=O)cc1)C(=O)N2 [GW301784X],potency estimated from few doses,CDK17; [1],212 nM
Cl.Nc1nc(-c2ccc3c(c2)C(=Cc2cc(Br)c(O)c(Br)c2)C(=O)N3)cs1 [GW407323A],potency estimated from few doses,"CDK17; compound concentrations: 100 nM and 1000 nM (sheet 'Samples'), CATDS: 2.78233460707746E-2",2030 nM
same,potency estimated from few doses,"TNIK; compound concentrations: 100 nM and 1000 nM (sheet 'Samples'), CATDS: 0.10928508706444801",58.6 nM
COc1cc2ncn(-c3cc(OCc4ccccc4S(C)(=O)=O)c(C#N)s3)c2cc1OC [GSK319347A],potency estimated from few doses,"TNIK; compound concentrations: 100 nM and 1000 nM (sheet 'Samples'), CATDS: 7.3332449024222507E-2",2280 nM
